Data published in PubChem BioAssay (NCATS).
Results filed as inconclusive are left out. The source made the active and inactive calls. Calls follow the shape of the dose curve; as a rule, active = well fitted curve in the direction sought with a large enough effect; inconclusive = small, poorly fitted or top-dose-only effect, or another doubt; inactive = no such curve, though single readings can be large; an effect the other way counts as inactive or inconclusive.

Assays:
NIH3T3 = experiment: qHTS assay to identify novel small-molecules to repurpose for Merkel cell carcinoma treatment (AID 1296009); conditions: MCC and control cell lines, CellTiter-Glo viability, 72 h; at 44.8 µM (top of the series) unless noted; also: nearly all actives have a fitted effect of over 60% in size
Summary of the method: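 qHTS format: cells treated with library compounds in DMSO across 8 (NPC) or 11 (MIPE) concentrations. Readout after 72 hr at 37 degree celsius was CellTiter-Glo luminescence.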

C33A = experiment: Primary qHTS to identify gynecologic anti-cancer compounds using libraries of approved drugs and bioactive compounds (AID 1345084); conditions: Gynecologic cancer cell panel viability, ATPlite luminescence, 48 h; series mostly up to 57.5 µM; also: % is scaled to controls: 0 for no effect and ±100 for the full control effect; nearly all actives have a fitted effect of over 55% in size
Summary of the method: (§1)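 Five-concentration response, 48 h; readout is ATP-driven luciferase luminescence.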

CAOV3 = experiment: as above; conditions: Gynecologic cancer cell panel viability, ATPlite luminescence, 48 h; series mostly up to 57.5 µM
Summary of the method: as §1

CASKI = experiment: as above; conditions: Gynecologic cancer cell panel viability, ATPlite luminescence, 48 h; series mostly up to 57.5 µM
Summary of the method: as §1

Es-2 = experiment: as above; conditions: Gynecologic cancer cell panel viability, ATPlite luminescence, 48 h; series mostly up to 57.5 µM
Summary of the method: as §1

HeLa = experiment: as above; conditions: Gynecologic cancer cell panel viability, ATPlite luminescence, 48 h; series mostly up to 57.5 µM
Summary of the method: as §1

Hek293T = experiment: as above; conditions: Gynecologic cancer cell panel viability, ATPlite luminescence, 48 h, control line for the selectivity index; series mostly up to 57.5 µM
Summary of the method: as §1

JEG-3 = experiment: as above; conditions: Gynecologic cancer cell panel viability, ATPlite luminescence, 48 h; series mostly up to 57.5 µM
Summary of the method: as §1

OV90 = experiment: as above; conditions: Gynecologic cancer cell panel viability, ATPlite luminescence, 48 h; series mostly up to 57.5 µM
Summary of the method: as §1

PA-1 = experiment: as above; conditions: Gynecologic cancer cell panel viability, ATPlite luminescence, 48 h; series mostly up to 57.5 µM
Summary of the method: as §1

SKOV3 = experiment: as above; conditions: Gynecologic cancer cell panel viability, ATPlite luminescence, 48 h; series mostly up to 57.5 µM
Summary of the method: as §1

Tov-21-G = experiment: as above; conditions: Gynecologic cancer cell panel viability, ATPlite luminescence, 48 h; series mostly up to 57.5 µM
Summary of the method: as §1

Tov112D = experiment: as above; conditions: Gynecologic cancer cell panel viability, ATPlite luminescence, 48 h; series mostly up to 57.5 µM
Summary of the method: as §1

CC(=O)NC1C(OC2CCC3(C)C(CCC4(C)C3CC=C3C5CC(C)(C)CCC5(C(=O)O)C(O)CC34C)C2(C)C)OC(CO)C(O)C1O (stereo unspecified)
inactive: outcome (NIH3T3) inactive [at 17.4 µM] | Potency (C33A) | Potency (CAOV3) | outcome (CASKI) | Potency (Es-2) | Potency (HeLa) | Potency (Hek293T) | Potency (JEG-3) | Potency (OV90) | Potency (PA-1) | Potency (SKOV3) | Potency (Tov-21-G) | Potency (Tov112D)

COC(=O)C1(C)CCCC2(C)c3ccc(C(C)C)cc3C(O)C(O)C12 (stereo unspecified)
inactive: outcome (NIH3T3) | Potency (C33A) | Potency (CAOV3) | outcome (CASKI) | Potency (Es-2) | Potency (HeLa) | Potency (Hek293T) | Potency (JEG-3) | Potency (OV90) | Potency (PA-1) | Potency (SKOV3) | Potency (Tov-21-G) | Potency (Tov112D)

C=C1CC[C@@]2(OC1)O[C@H]1CC3C4CC=C5C[C@@H](O[C@@H]6O[C@@H](C)[C@H](O)[C@@H](O)[C@H]6O)C[C@@H](O[C@@H]6O[C@H](C)[C@H](O)[C@H](O)[C@H]6O[C@@H]6O[C@@H](C)[C@H](O)[C@@H](O)[C@H]6O)[C@]5(C)C4CC[C@]3(C)[C@H]1[C@@H]2C (stereo partly specified)
inactive: outcome (NIH3T3) inactive [at 9.27 µM] | activity change, negative = cytotoxicity (C33A) 1.56% [at 11.6 µM] | activity change, negative = cytotoxicity (CAOV3) 10.5% [at 11.6 µM] | activity change, negative = cytotoxicity (CASKI) -15.2% [at 11.6 µM] | activity change, negative = cytotoxicity (Es-2) 20.8% [at 11.6 µM] | activity change, negative = cytotoxicity (HeLa) 18.7% [at 11.6 µM] | activity change, negative = cytotoxicity (Hek293T) 5.62% [at 11.6 µM] | activity change, negative = cytotoxicity (JEG-3) -4.67% [at 11.6 µM] | activity change, negative = cytotoxicity (OV90) -12.6% [at 11.6 µM] | activity change, negative = cytotoxicity (PA-1) -0.609% [at 11.6 µM] | activity change, negative = cytotoxicity (SKOV3) -7.76% [at 11.6 µM] | activity change, negative = cytotoxicity (Tov-21-G) -15.7% [at 11.6 µM] | activity change, negative = cytotoxicity (Tov112D) 1.88% [at 11.6 µM]

O=C(O)CCc1ccc(NCc2cccc3c2CCCN3CCOc2ccccc2)cc1F
inactive: outcome (NIH3T3) | Potency (C33A) | Potency (CAOV3) | outcome (CASKI) | Potency (Es-2) | Potency (HeLa) | Potency (Hek293T) | Potency (JEG-3) | Potency (OV90) | Potency (PA-1) | Potency (SKOV3) | Potency (Tov-21-G) | Potency (Tov112D)

C[C@@H]1O[C@@H](O[C@H]2[C@@H]3C=CO[C@@H](O[C@@H]4O[C@H](CO)[C@@H](O)[C@H](O)[C@H]4O)[C@@H]3[C@@]3(CO)O[C@@H]23)[C@H](OC(=O)/C=C/c2ccc(O)cc2)[C@H](O)[C@H]1O
inactive: outcome (NIH3T3) inactive [at 17.4 µM] | Potency (C33A) | Potency (CAOV3) | outcome (CASKI) | Potency (Es-2) | Potency (HeLa) | Potency (Hek293T) | Potency (JEG-3) | Potency (OV90) | Potency (PA-1) | Potency (SKOV3) | Potency (Tov-21-G) | Potency (Tov112D)

CC1C2=CC(=O)OC2(O)CC2C1C(O)CC1C(C)(CO)CCCC21C (stereo unspecified)
inactive: outcome (NIH3T3) | Potency (C33A) | Potency (CAOV3) | outcome (CASKI) | Potency (Es-2) | Potency (HeLa) | Potency (Hek293T) | Potency (JEG-3) | Potency (OV90) | Potency (PA-1) | Potency (SKOV3) | Potency (Tov-21-G) | Potency (Tov112D)

C/C(=C\C1CCC(C)C2CCC3(C)OC123)C(=O)O (stereo unspecified)
inactive: outcome (NIH3T3) | Potency (C33A) | Potency (CAOV3) | outcome (CASKI) | Potency (Es-2) | Potency (HeLa) | Potency (Hek293T) | Potency (JEG-3) | Potency (OV90) | Potency (PA-1) | Potency (SKOV3) | Potency (Tov-21-G) | Potency (Tov112D)

O=C(O)Cc1cn([C@@H]2O[C@H](CO)[C@@H](O)[C@H](O)[C@H]2O[C@@H]2O[C@H](CO)[C@@H](O)[C@H](O)[C@H]2O)c2ccccc12
inactive: outcome (NIH3T3) inactive [at 17.4 µM] | Potency (C33A) | Potency (CAOV3) | outcome (CASKI) | Potency (Es-2) | Potency (HeLa) | Potency (Hek293T) | Potency (JEG-3) | Potency (OV90) | Potency (PA-1) | Potency (SKOV3) | Potency (Tov-21-G) | Potency (Tov112D)

NC(=O)[C@H](Cc1ccccc1)NC(=O)[C@H](CCCN=C(N)N)NC(=O)C12CC3CC(CC(C3)C1)C2
inactive: outcome (NIH3T3) inactive [at 9.27 µM] | activity change, negative = cytotoxicity (C33A) 15.1% [at 11.6 µM] | activity change, negative = cytotoxicity (CAOV3) 15.6% [at 11.6 µM] | activity change, negative = cytotoxicity (CASKI) 5.13% [at 11.6 µM] | activity change, negative = cytotoxicity (Es-2) 7.15% [at 11.6 µM] | activity change, negative = cytotoxicity (HeLa) 9.3% [at 11.6 µM] | activity change, negative = cytotoxicity (Hek293T) 9.9% [at 11.6 µM] | activity change, negative = cytotoxicity (JEG-3) 17.3% [at 11.6 µM] | activity change, negative = cytotoxicity (OV90) -0.378% [at 11.6 µM] | activity change, negative = cytotoxicity (PA-1) 5.55% [at 11.6 µM] | activity change, negative = cytotoxicity (SKOV3) 6.06% [at 11.6 µM] | activity change, negative = cytotoxicity (Tov-21-G) 4.32% [at 11.6 µM] | activity change, negative = cytotoxicity (Tov112D) -1.65% [at 11.6 µM]

C[C@H]1/C=C/C=C/C=C/C=C/C=C/[C@@H](O)[C@H](C(=O)O)[C@H](O)C[C@H](O)CCC[C@H](O)C[C@H](O)C[C@H](O)[C@@H](C)C(=O)O[C@@H]1C
inactive: outcome (NIH3T3) inactive [at 17.4 µM] | Potency (C33A) | Potency (CAOV3) | outcome (CASKI) | Potency (Es-2) | Potency (HeLa) | Potency (Hek293T) | Potency (JEG-3) | Potency (OV90) | Potency (PA-1) | Potency (SKOV3) | Potency (Tov-21-G) | Potency (Tov112D)

CC1(C)C=Cc2c(ccc3c2[N+]([O-])=C2C3(O)CC34NC(=O)C5(CCCN5C3=O)CC4C2(C)C)O1 (stereo unspecified)
inactive: outcome (NIH3T3) inactive [at 17.4 µM] | Potency (C33A) | Potency (CAOV3) | outcome (CASKI) | Potency (Es-2) | Potency (HeLa) | Potency (Hek293T) | Potency (JEG-3) | Potency (OV90) | Potency (PA-1) | Potency (SKOV3) | Potency (Tov-21-G) | Potency (Tov112D)

O=C(O)C[C@H]1CCC(=O)[C@@H]1C/C=C\CCO
inactive: outcome (NIH3T3) | Potency (C33A) | Potency (CAOV3) | outcome (CASKI) | Potency (Es-2) | Potency (HeLa) | Potency (Hek293T) | Potency (JEG-3) | Potency (OV90) | Potency (PA-1) | Potency (SKOV3) | Potency (Tov-21-G) | Potency (Tov112D)
